Hits are enriched below; roughly 19% of the tested compounds scored in any of these assays.
SW480 rerep: inducers of DNA re-replication in SW480 colon cancer cells. SW480 DNA re-replication, Hoechst DNA content imaging, 48 h. Potency, µM (series often up to 46.1 µM), for the others: at the highest dose re-replication activation, hits mostly activators. 340,000 compounds, 1.8% hits; further: potency means the concentration at half of the fitted maximal effect; % of control where 0% means no effect; nearly all actives have a fitted effect of over 55% in size
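SW480 cells exposed to compounds for 48 hr at 37 C, 5% CO2, then Hoechst-stained 40 min. Nuclear DNA content imaged by fluorescence scanning (405 nm excitation, 500-530 nm emission); re-replication scored as increased high-intensity nuclei.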
DT40 TDP1 no CPT: qHTS for Inhibitors of human tyrosyl-DNA phosphodiesterase 1 (TDP1): qHTS in cells in absence of CPT; DT40 Tdp1-/- hTDP1 cells, no CPT, ATP luminescence, 48 h; Potency, µM (top dose mostly 46.2 µM), for inactives: top-dose activity change, negative = growth inhibition, most hits filed as inhibitors; 420,000 compounds, 15% hits; further: potency means the concentration at half of the fitted maximal effect; on the % scale 0 is the no-effect control and ±100 the full control effect; nearly all actives have a fitted effect of over 55% in size
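Compound effects on proliferation are scored in DT40 Tdp1-/-;hTDP1 cells in the absence of CPT. ATP levels (CellTiter-Glo luminescence) are recorded after a ≥48 hr, 37 °C incubation.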
MCF10A rereplic: induces DNA re-replication in MCF 10a normal breast cells; AID 624296; Potency, µM (top dose mostly 46.1 µM), for inactives: top-dose activity, positive = re-replication, actives largely listed as activators; 350,000 compounds, 2.9% hits; MCF 10A DNA re-replication, Hoechst nuclear intensity, 48 h; further: potency means the concentration at half of the fitted maximal effect; % of control where 0% means no effect; nearly all actives have a fitted effect of over 50% in size
TDP1 cell CPT: DT40-hTDP1 cell growth loss with CPT | Potency, µM (top dose mostly 46.2 µM), inactives show top-dose activity change, negative = growth inhibition, actives largely listed as inhibitors | chicken DT40 Tdp1-/-;hTDP1 cells + 20 nM CPT, ATP luminescence, 48 h | 420,000 compounds, 12% hits; further: potency means the concentration at half of the fitted maximal effect; on the % scale 0 is the no-effect control and ±100 the full control effect; nearly all actives have a fitted effect of over 55% in size
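Chicken DT40 Tdp1-/- cells stably complemented with human TDP1 were seeded at 400 cells/well in medium containing 20 nM camptothecin, exposed to pin-transferred compounds, and grown at 37 °C for at least 48 hr. Viability was read as ATP luminescence.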
IL-1B inflam inh: inflammasome signaling inhibition, IL-1 beta readout; activity change, % at 57.5 µM; AID 743279; THP-1 LPS/ATP IL-1B secretion, AlphaLISA, 16 h; active compounds read low; 360,000 compounds, 4.7% hits; in the data active means activity change below about -50%; inconclusive means mostly about -30% to -49%; further: on the % scale 0 is the no-effect control and ±100 the full control effect
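THP-1 cells pretreated 1 hr with compounds (up to 57.5 uM final), then stimulated with LPS (250 ng/mL final) plus ATP (1.25 mM final); secreted IL-1B measured by AlphaLISA after 16 hr, decreased signal indicating inhibition.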
BCR signal inh: blocks chronic active B-cell receptor signaling; Potency, µM (titrated, usually from 46.1 µM), for inactives: top-dose activity change, negative = inhibition, usual class: inhibitors; AID 493014; ABC-DLBCL IkBa-CBG/CBR reporter, luminescence ratio, 4 h; 340,000 compounds, 0.05% hits; active means well fitted inhibition curve with a large enough effect in the signal ratio, with a control signal flat, not every such curve was filed as active; inconclusive means small, poorly fitted or top-dose-only effect, or effect the other way, or a change in a side signal; the % refers to the signal ratio;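 further: potency means the concentration at half of the fitted maximal effect; plate controls were basal doxycycline-induced cells for no effect and cells given 10 µM MG132 for full effect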
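TMD8 human ABC-DLBCL cells with doxycycline-inducible IκBα–green luciferase fusion and unfused red luciferase, in 0.5% FBS medium; compounds up to 46 uM, 4 h at 37C. Green/red luminescence ratio, filter-overlap corrected, fitted to concentration-response curves.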
Active calls of the source: *; ? = inconclusive; . = no result given. Unless noted, the call rests on the fitted dose curve; in most records, active means well fitted curve in the direction sought with a large enough effect; inconclusive means small, poorly fitted or top-dose-only effect, or another doubt; inactive means no such curve, though single readings can be large; an effect the other way counts as inactive or inconclusive.

SMILES	SW480 rerep	DT40 TDP1 no CPT	MCF10A rereplic	TDP1 cell CPT	IL-1B inflam inh	BCR signal inh
CC(=O)c1cccc(N2C(=O)CN(S(C)(=O)=O)CC2(C)C(=O)NC2CCCC2)c1 (stereo unspecified)	.	-11%	.	-18%	.	.
Cc1cc2c(sc3c(C)ccc(C)c32)c(C)n1	-36%	?	?	-18%	.	-15%
Cc1ccc(NC(=O)Cn2c(=O)n(CCC(=O)NCc3ccccc3Cl)c(=O)c3ccccc32)cc1	.	21µM*	.	16µM*	.	.
N/C(=N\N=Cc1ccc2c(c1)OCO2)NN=Cc1ccc2c(c1)OCO2	?	2.3µM*	23µM*	3.3µM*	-99*	.
Cc1ccc(-c2[nH]ncc2/C=C(\C#N)C(=O)NC2CCCCC2)cc1	-2%	21µM*	?	?	-59*	?
O=C(CCCn1c(=O)c2ccccc2n(CC(=O)Nc2cccc(Cl)c2)c1=O)NCc1ccc2c(c1)OCO2	.	15µM*	.	?	.	.
CCOCCn1c(N2CCCC2)nc2c1c(=O)[nH]c(=O)n2C	0%	4%	13%	-3%	-8	-4%
Cc1cccc(NC(=O)/C(C#N)=C\c2cc(C)n(-c3ccc(C(=O)O)cc3)c2C)c1	-1%	18µM*	19%	?	-78*	-5%
CCN1CCN(C(=O)c2sc3ncnc(NCC4CCCO4)c3c2C)CC1 (stereo unspecified)	.	-15%	.	-2%	.	.
Oc1cccc(Nc2nc(-c3ccccc3Cl)nc3ccccc23)c1	3%	13µM*	?	16µM*	?	?
CCN(CC)c1ccc(-c2nc(-c3ccco3)no2)cc1[N+](=O)[O-]	.	26µM*	.	?	.	.
Cc1ccccc1NC(=O)COc1nsnc1N1CCOCC1	-4%	-1%	5%	-2%	-2	?
CCCCCCCNC(=O)C1(CC2CC(c3cccc(Br)c3)=NO2)CCN(C(=O)OC(C)(C)C)CC1 (stereo unspecified)	-1%	15µM*	12%	?	-2	?
Cc1c(Cl)cccc1NC(=O)c1ccc2c(c1)nnn2C1CCCC1	.	2.6µM*	.	2.6µM*	.	.
COc1ccccc1C(=O)N1CCN(c2cccc(C(F)(F)F)c2)CC1	23µM*	12µM*	11µM*	10µM*	-2	-17%
O=C(CN1C(=O)NC2(CCCCCC2)C1=O)NCCc1ccc(F)cc1	-14%	12%	9%	5%	15	4%
CC(C)c1ccc(NC(=O)C(c2ccc3c(c2)OCO3)N2CCCCC2)cc1 (stereo unspecified)	4%	23µM*	8%	18µM*	0	17%
Cc1ccc(C(=O)Nc2nc(C)c(C(=O)Nc3ccc4c(c3)CCC4)s2)cc1	5.8µM*	1.3µM*	1µM*	1.3µM*	79	?
COc1ccc(C(=O)N/C(=C\c2cn(C)c3ccccc23)C(=O)NCCCn2ccnc2)cc1	-11%	-4%	2%	-23%	0	4%
COCCNC(=O)c1c(NC(=O)c2cc(=O)c3cc(Cl)ccc3o2)sc2c1CCCC2	.	-23%	.	-9%	.	.
COc1ccc(/C=N/Nc2nccnc2Cl)cc1	-2%	21µM*	-1%	9.2µM*	-25	?
CN(CC(=O)Nc1ccccc1C(F)(F)F)C(=O)CSc1nnc(-c2ccncc2)n1C	1%	0%	3%	2%	8	-4%
CCOc1ccc(/C=C/c2nc(C#N)c(Nc3ccc(OC)cc3)o2)cc1	.	16µM*	.	21µM*	.	.
COc1cc(OC)c(NC(=O)c2ccc3nc(C(C)C)oc3c2)cc1Cl	.	18µM*	.	9.2µM*	.	.
CS(=O)(=O)N1CCc2cc(C(=O)O)ccc21	3%	-7%	-2%	-6%	3	0%
SMILES	SW480 rerep	DT40 TDP1 no CPT	MCF10A rereplic	TDP1 cell CPT	IL-1B inflam inh	BCR signal inh
CCc1nc(CN2CCN(c3cc(C(F)(F)F)ccn3)CC2)c(C)[nH]1	-19%	16µM*	20%	23µM*	0	7%
C=CCOc1ccc2nc(NC(=O)OC)[nH]c2c1	1.3µM*	0.82µM*	1.5µM*	0.65µM*	41	?
COC(=O)c1ccccc1S(=O)(=O)N1CCC(C(=O)OCC(=O)c2ccccc2OC)CC1	-4%	-13%	0%	?	11	?
Clc1ccccc1Cn1cccc1C1=NC(Cc2ccccc2)CO1 (stereo unspecified)	.	-16%	.	4%	.	.
O=C(NC1CCCCC1)C(c1ccc2ncccc2c1)N(Cc1ccccc1)C(=O)c1cccs1 (stereo unspecified)	?	18µM*	?	?	-69*	-17%
CC(CCCN(C)C)C(Cc1ccccc1)c1ccccc1 (stereo unspecified)	?	?	?	?	-66*	.
COc1ccccc1/C=C/CN1CCCC(CO)(Cc2cccc(Cl)c2)C1 (stereo unspecified)	?	23µM*	?	?	-70*	?
Cc1ccc2oc(C(=O)NCCC3CCCCO3)c(C)c2c1 (stereo unspecified)	0%	?	9%	?	4	?
NC(=S)N/N=C1\CCOc2ccc(Cl)cc21	-35%	?	1%	18µM*	?	?
CCCCCOC(=O)Nc1ccc(S(=O)(=O)Nc2cccc([N+](=O)[O-])c2)cc1	0%	?	?	-21%	-88*	11%
O=C(c1ccco1)N1CCN(Cc2nc3cc(Cl)ccc3c(=O)[nH]2)CC1	-2%	-26%	0%	-12%	0	12%
CCN(CC(=O)Nc1ccccc1OC)Cc1csc(CC(=O)Nc2ccc(C)cc2)n1	?	16µM*	?	26µM*	-23	-4%
COCCN(C(=S)Nc1c(C)cc(C)cc1C)C(C)c1cccs1 (stereo unspecified)	0%	29µM*	0%	?	21	-1%
O=C(O)CCn1c(SCCOc2ccccc2)nc2ccccc21	-2%	4%	-1%	7%	2	6%
COc1ccc(NC(=O)CC2C(=O)N(c3cccc(OC)c3)C(=O)N2CCC2=CCCCC2)cc1 (stereo unspecified)	.	23µM*	.	?	.	.
Cc1cc(OCCN2CC(C)OC(C)C2)ccc1[N+](=O)[O-] (stereo unspecified)	1%	-19%	-2%	?	0	-3%
O=C(NCCc1ccccc1)C1CCN(S(=O)(=O)c2cccs2)CC1	6%	-6%	-18%	-1%	21	?
CCOc1ccc(S(=O)(=O)N(CC)CC(=O)NCc2ccccn2)cc1C	-2%	?	4%	-28%	0	2%
Cc1ccc(-n2nc(C(=O)N3CCOCC3)cc2-c2ccc(Cl)cc2)cc1	-5%	?	0%	?	-3	?
